Sampled rows, rich in hits. Any-hit rate of the full collection: about 31%.
CYP2C19 activ: human CYP2C19 activators, primary screen, biochemical, luminescence; Cytochrome P450 2C19 (Homo sapiens), P33261; recombinant CYP2C19, luciferin-H EGE luminescence; stronger effect = higher value; 0 = fully inhibited enzyme, 1 = untreated enzyme; activation factor at 5 µM; 96,000 tested, under 10 active;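 active means activation factor of at least 2 at 5 µM in the primary screen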;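 further: 0 = wells with 2.5 mM tranylcypromine and 1 = vehicle-only wells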
Target sequence (P33261 whole entry, looked up): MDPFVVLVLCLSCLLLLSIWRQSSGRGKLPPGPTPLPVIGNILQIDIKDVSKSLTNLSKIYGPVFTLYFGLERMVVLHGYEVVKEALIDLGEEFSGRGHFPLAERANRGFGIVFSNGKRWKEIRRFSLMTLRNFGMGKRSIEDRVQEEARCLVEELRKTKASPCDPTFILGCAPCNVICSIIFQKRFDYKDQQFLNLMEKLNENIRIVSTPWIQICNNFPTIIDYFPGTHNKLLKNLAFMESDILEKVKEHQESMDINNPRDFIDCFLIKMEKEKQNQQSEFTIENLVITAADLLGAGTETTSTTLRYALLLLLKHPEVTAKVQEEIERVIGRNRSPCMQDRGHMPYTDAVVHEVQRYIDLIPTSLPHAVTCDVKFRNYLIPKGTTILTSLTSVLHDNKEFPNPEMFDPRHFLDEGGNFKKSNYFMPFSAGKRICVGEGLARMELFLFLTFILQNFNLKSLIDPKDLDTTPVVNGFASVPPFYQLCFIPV
CYP2C19 inhib: blockers of cytochrome P450 2C19 activity – biochemical, luminescence, ADME assay, primary screen | actives 21% (n = 96,000) | inhibition, % at 5 µM | AID 778, 2007 | CYP2C19 Supersomes, luciferin-H EGE luminescence, 30 min;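 active means CYP2C19 inhibition above a set limit at 5 µM in the primary screen, cut at about 50% in these data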;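 further: plate controls were negative control wells for no effect and 2.5 mM tranylcypromine positive control for full effect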
CYP2C9 act: human CYP2C9 activators, primary screen, biochemical, luminescence | recombinant CYP2C9, luciferin-H conversion; stronger effect = higher value; factor 1 = untreated enzyme, 0 = blocked | activation factor at 5 µM | actives 1.4% (n = 96,000);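 active means activation factor of 2 or more for CYP2C9 at a 5 µM dose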;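 further: 0 = sulfaphenazole-blocked wells and 1 = vehicle-only wells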
PLAP activator: PLAP enzyme activators, biochemical, luminescence, HTS; Alkaline phosphatase, placental type (Homo sapiens), P05187; purified PLAP enzyme, luminescent substrate read-out; stronger effect = higher value; activation fold at 20 µM; actives 1.2% (n = 96,000); in the data active means activation fold above about 2
CYP2C9 inhib: blockers of cytochrome P450 2C9 activity – biochemical, luminescence, ADME assay, primary screen. P11712. CYP2C9 Supersomes, luciferin-H conversion. inhibition, % at 5 µM. actives 20% (n = 96,000);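 active means blocking of liver enzyme CYP2C9 beyond about 50% at 5 µM, limit read from the data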
The depositor's hits bear a star.

What do the screens show for `Cn1c(CNc2cccc(Cl)c2)nnc1SCC(=O)OC1CCCCC1`?
CYP2C19 activ: 0.2; CYP2C19 inhib: 79*; CYP2C9 act: 0.2; PLAP activator: 1.5; CYP2C9 inhib: 81*

How did CC(C)OC(=O)CSc1nnc(-c2ccc(C(C)(C)C)cc2)n1N do in these assays?
CYP2C19 activ: 1.2; CYP2C19 inhib: -21; CYP2C9 act: 1.2; PLAP activator: 1; CYP2C9 inhib: -18

How did COc1ccc(C)cc1NC(=O)c1ccc(N(C)S(C)(=O)=O)cc1 do in these assays?
CYP2C19 activ: 0.7; CYP2C19 inhib: 32; CYP2C9 act: 2.5*; PLAP activator: 0.9; CYP2C9 inhib: -147

Results for CC(C)c1ccc(C2NC(=O)NC3=C2CCc2ccccc23)cc1 (centres undefined) ?
CYP2C19 activ: 0.7; CYP2C19 inhib: 26; CYP2C9 act: 0.8; PLAP activator: 1; CYP2C9 inhib: 22

How did CCC(CC)COC(=O)C(C#N)c1nc2ccccc2nc1N1CCN(CC)CC1 (centres undefined) do in these assays?
CYP2C19 activ: 0.2; CYP2C19 inhib: 82*; CYP2C9 act: 0.4; PLAP activator: 1.2; CYP2C9 inhib: 64*

How did C=CCOC(=O)CCC(=O)Nc1cccc2ccccc12 do in these assays?
CYP2C19 activ: 0.2; CYP2C19 inhib: 80*; CYP2C9 act: 0.9; PLAP activator: 0.9; CYP2C9 inhib: 13

How did OC(CN1c2ccccc2Sc2ccccc21)Cn1nnc2ccccc21 (centres undefined) do in these assays?
CYP2C19 activ: 0; CYP2C19 inhib: 100*; CYP2C9 act: 0; PLAP activator: 1.4; CYP2C9 inhib: 100*

Results for Clc1ccc(Cl)c2sc(N3CCCC3)nc12 ?
CYP2C19 activ: 0.9; CYP2C19 inhib: 11; CYP2C9 act: 1.1; PLAP activator: 1; CYP2C9 inhib: -6

How did Cc1cccc(NC(=O)CSc2nnc(CCC(=O)Nc3ccc(C)c(Cl)c3)n2C)c1 do in these assays?
CYP2C19 activ: 1; CYP2C19 inhib: -4; CYP2C9 act: 1.2; PLAP activator: 1; CYP2C9 inhib: -19

What do the screens show for `CCn1c(=O)cc(SCC(=O)N2CCN(C(=O)c3ccco3)CC2)c2ccccc21`?
CYP2C19 activ: 0.9; CYP2C19 inhib: 9; CYP2C9 act: 1; PLAP activator: 1.1; CYP2C9 inhib: 5

How did O=C(c1ccco1)N(Cc1cccs1)C1CCS(=O)(=O)C1 (centres undefined) do in these assays?
CYP2C19 activ: 0.9; CYP2C19 inhib: 6; CYP2C9 act: 1; PLAP activator: 0.9; CYP2C9 inhib: 3

What do the screens show for `CC(C)c1nc2oc3c(NCC4CCCO4)ncnc3c2c2c1CCC2` (centres undefined)?
CYP2C19 activ: 0.7; CYP2C19 inhib: 30; CYP2C9 act: 0.6; PLAP activator: 1.7; CYP2C9 inhib: 42

What do the screens show for `CCOC(=O)c1ccc(S(=O)(=O)Nc2cc(C(C)(C)C)no2)cc1`?
CYP2C19 activ: 0.8; CYP2C19 inhib: 16; CYP2C9 act: 0.2; PLAP activator: 1.1; CYP2C9 inhib: 83*

Results for Cc1cc(C)nc(NC(=O)c2ccc(C)c([N+](=O)[O-])c2)n1 ?
CYP2C19 activ: 1; CYP2C19 inhib: 4; CYP2C9 act: 0.9; PLAP activator: 0.9; CYP2C9 inhib: 13

Results for Cc1ccc2nc(-c3ccc4c(c3)OCCO4)cc(C(=O)O)c2c1 ?
CYP2C19 activ: 0.7; CYP2C19 inhib: 28; CYP2C9 act: 0.2; PLAP activator: 1; CYP2C9 inhib: 81*

How did COc1ccc(N2CCN(C(=O)CCCC3=NS(=O)(=O)c4ccccc4N3)CC2)cc1 do in these assays?
CYP2C19 activ: 0.9; CYP2C19 inhib: 5; CYP2C9 act: 0.9; PLAP activator: 1.1; CYP2C9 inhib: 8

Results for Cc1ccc(CCNS(=O)(=O)c2ccc(C)cc2)cc1 ?
CYP2C19 activ: 0.5; CYP2C19 inhib: 52*; CYP2C9 act: 0.4; PLAP activator: 1; CYP2C9 inhib: 55*

Results for COc1ccc(Oc2ccccc2/C=N/O)cc1 ?
CYP2C19 activ: 0.3; CYP2C19 inhib: 70*; CYP2C9 act: 1.2; PLAP activator: 0.9; CYP2C9 inhib: -18

How did CCOC(=O)c1cnc(SCC(=O)NCc2cccs2)nc1N do in these assays?
CYP2C19 activ: 0.2; CYP2C19 inhib: 80*; CYP2C9 act: 0.1; PLAP activator: 0.9; CYP2C9 inhib: 93*

How did CCOC(=O)c1cc(NC(=O)c2ccc(Cl)cc2)c(=O)n2c1oc1ccc(Cl)cc12 do in these assays?
CYP2C19 activ: 1; CYP2C19 inhib: 0; CYP2C9 act: 1; PLAP activator: 1.4; CYP2C9 inhib: 1

How did COc1cc(NC(=O)C2CCN(S(=O)(=O)c3cccnc3)CC2)cc(OC)c1OC do in these assays?
CYP2C19 activ: 1.1; CYP2C19 inhib: -6; CYP2C9 act: 0.9; PLAP activator: 1.1; CYP2C9 inhib: 8

What do the screens show for `CCOC(=O)C1C(=O)C=C(c2ccc([N+](=O)[O-])cc2)CC1c1ccccc1` (centres undefined)?
CYP2C19 activ: 0.2; CYP2C19 inhib: 76*; CYP2C9 act: 0.3; PLAP activator: 0.9; CYP2C9 inhib: 75*

How did N#CC1=C(N)Oc2n[nH]c(-c3ccc(F)cc3)c2C1c1cccnc1 (centres undefined) do in these assays?
CYP2C19 activ: 0.3; CYP2C19 inhib: 70*; CYP2C9 act: 0.5; PLAP activator: 2*; CYP2C9 inhib: 55*

Results for O=C(CSc1nnc(NC(=O)CN2CCOCC2)s1)Nc1ccccc1 ?
CYP2C19 activ: 0.9; CYP2C19 inhib: 6; CYP2C9 act: 0.9; PLAP activator: 1; CYP2C9 inhib: 14

Results for O=C1NC(=S)SC1=C1CCCCCC1 ?
CYP2C19 activ: 0.9; CYP2C19 inhib: 13; CYP2C9 act: 0.8; PLAP activator: 1.3; CYP2C9 inhib: 20

Results for CCCCNc1nc2ccccc2[nH]1 ?
CYP2C19 activ: 0.8; CYP2C19 inhib: 18; CYP2C9 act: 1.1; PLAP activator: 2.7*; CYP2C9 inhib: -15

How did CCCCOc1ccccc1C(=O)NCCCC(=O)O do in these assays?
CYP2C19 activ: 1; CYP2C19 inhib: 4; CYP2C9 act: 0.6; PLAP activator: 1; CYP2C9 inhib: 38

What do the screens show for `COCc1cc(C)nc(OCC(=O)N/N=C\c2cc(C)n(-c3cccc(C(F)(F)F)c3)c2C)c1C#N`?
CYP2C19 activ: 0.7; CYP2C19 inhib: 34; CYP2C9 act: 0.3; PLAP activator: 1.7; CYP2C9 inhib: 65*

How did CCn1c(CSc2nc(C)cc(C)n2)nnc1SCC(=O)N1CCCc2ccccc21 do in these assays?
CYP2C19 activ: 0.5; CYP2C19 inhib: 47; CYP2C9 act: 1.7; PLAP activator: 1.4; CYP2C9 inhib: -74

How did CCCCN(Cc1ccccc1)C(=O)C1CCN(S(=O)(=O)c2c(C)noc2C)CC1 do in these assays?
CYP2C19 activ: 1; CYP2C19 inhib: 4; CYP2C9 act: 1; PLAP activator: 1.2; CYP2C9 inhib: 1
